The source of these data is PubChem BioAssay (Tox21).

Inconclusive results are not listed. A call without a number means that no potency is given here. Calls of active or inactive are those of the source. Calls come from the whole dose curve.

Sequence of 5-hydroxytryptamine receptor 2A (Homo sapiens) (P28223 whole entry, looked up): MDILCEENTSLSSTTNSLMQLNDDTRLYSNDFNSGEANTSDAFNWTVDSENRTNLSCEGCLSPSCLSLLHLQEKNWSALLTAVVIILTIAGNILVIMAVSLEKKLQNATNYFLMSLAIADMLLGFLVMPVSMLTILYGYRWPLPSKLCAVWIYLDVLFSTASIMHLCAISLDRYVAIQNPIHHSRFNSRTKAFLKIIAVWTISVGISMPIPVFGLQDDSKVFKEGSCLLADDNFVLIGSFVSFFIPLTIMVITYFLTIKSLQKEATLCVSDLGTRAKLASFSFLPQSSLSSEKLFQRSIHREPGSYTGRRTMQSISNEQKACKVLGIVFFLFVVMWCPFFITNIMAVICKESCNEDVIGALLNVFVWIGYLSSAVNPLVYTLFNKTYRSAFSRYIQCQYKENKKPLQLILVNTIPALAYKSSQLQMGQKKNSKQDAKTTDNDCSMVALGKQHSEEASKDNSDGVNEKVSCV

This assay concerns the target 5-hydroxytryptamine receptor 2A (Homo sapiens) (UniProt P28223). Nature of the assay: 5-hydroxytryptamine receptor 2A (HTR2A) small molecule antagonists, cell-based qHTS assay (AID 1963586). Note: nearly all actives have a fitted effect of over 45% in size. The settings on record: HTR2A-CHO cells, DOI-induced calcium flux, fluorescence; series mostly up to 61.5 µM. The method, boiled down: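 CHO cells stably expressing human HTR2A were plated for 18 h at 37 C, then loaded with calcium dye for 1 h. Compounds were preincubated 5 min at room temperature before DOI (4 nM solution) was added. Kinetic fluorescence was read for 3 min.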
With `O=C=NCC1CCCC(CN=C=O)C1` (stereo not given), the Potency result was “inactive”.
Same read-out and setting: with `CC(CCO)CCCC(C)(C)O` (stereo not given) the entry was “inactive”; with `Cc1ccc2ccc3cccc4ccc1c2c34`, “inactive”; with `CCOc1ccc(NS(=O)(=O)c2ccc(N)cc2)nn1`, “inactive”.
On the same count and under the same terms, to `COC(=O)c1cc(Cl)cc(Cl)c1` belongs “inactive”; to `Oc1cc2ccccc2c2ccccc12`, “inactive”.
On the same count and under the same terms, to `Cc1ccc(-c2ncc(Cl)cc2-c2ccc(S(C)(=O)=O)cc2)cn1` belongs “inactive”.
Regarding `Cc1[nH]c(C)c(Cl)c(=O)c1Cl`, the activity, negative = inhibition is 81.1% [at 12.7 µM] (inactive).
In the case of `CCCNCCC`, the Potency result is “inactive”.
The same measure, in the same setting: to `COc1cc(N)ccc1C` belongs “inactive”.
With `Cc1ccc2c(c1)CCCN2`, the Potency result is “inactive”.
Same read-out and setting: to `NCCCCCCNCCCCCCN` belongs “inactive”; to `CC(C)(C)C1CCCCC1=O` (stereo not given), “inactive”; to `CN(C)CCOCCO`, “inactive”.
Still for that read-out and setting: with `CC1(C)CC(O)CC(C)(C)N1[O]` the entry was “inactive”.
Regarding `C=CCCCCCCCCCCCCCC`, the activity, negative = inhibition is 4.99% [at 12.7 µM] (inactive).
In the case of `CCN1C=CN(C)C1C` (stereo not given), the Potency entry is “inactive”.
The same measure, in the same setting: to `CC[N+](C)(CC)CCOC(=O)C1c2ccccc2Oc2ccccc21` belongs “inactive”; to `NCCCN(CCO)CCO`, “inactive”; to `O=Cc1cc(O)ccc1Br`, “inactive”.
Same read-out and setting: with `O=CN(CCO)CCO` the entry was “inactive”; with `CCN(C(=O)N(CC)c1ccccc1)c1ccccc1`, “inactive”; with `CCC(CC)CO`, “inactive”.
On the same count and under the same terms, to `CC/C=C\CC/C=C/CO` belongs “inactive”.
Turning to `CC(CSC(=O)c1ccccc1)C(=O)N1C[C@@H](Sc2ccccc2)C[C@H]1C(=O)O` (stereo not given in full), the activity, negative = inhibition was 20.9% [at 12.7 µM] (inactive).
On to `Cc1ccccc1N=C(N)Nc1ccccc1C`, for which the Potency result is “inactive”.
The same measure, in the same setting: with `C1C2OC2C2C1C1CC2C2OC12` (stereo not given) the entry was “inactive”; with `CC[N+](CC)(CC)CCOC(=O)C(C1CCCC1)C1CCCC1`, “inactive”.
Still for that read-out and setting: to `O=C1CCCCCCCCCCCC(=O)OCCO1` belongs “inactive”; to `CCCCOC(=O)CCCCC(=O)OCCCC`, “inactive”.
Regarding `c1cc[c]([Bi]([c]2ccccc2)[c]2ccccc2)cc1`, the Potency entry was “inactive”.
On the same count and under the same terms, to `C=C[Si](OC)(OC)OC` belongs “inactive”.
The same measure, in the same setting: to `CC(CC=O)CCCC(C)(C)O` (stereo not given) belongs “inactive”; to `CCOC(=O)C1=NN(c2ccccc2)C(=O)C1`, “inactive”.
The same measure, in the same setting: to `Cc1c(Cl)cccc1Cl` belongs “inactive”; to `O=C1c2cccc3c2[C@H](CCC3)CN1[C@@H]1CN2CCC1CC2`, “inactive”; to `CCCCC(CC)COC(=O)c1ccccc1` (stereo not given), “inactive”.
As for `CN(C)CCOC(=O)C(c1ccccc1)C1(O)CCCC1` (stereo not given), the Potency result is “inactive”.
Take `CCN1CCC[C@H]1CNC(=O)c1c(OC)ccc(Br)c1OC`: the Potency entry was “inactive”.
Take `CCCCCCCCCCCCCCCC(=O)OCC`: the Potency entry is “inactive”.
